Laboratory results taken from PubChem BioAssay AID2472 (National Center for Advancing Translational Sciences (NCATS), 2010).
Hit rate of the full screen: of about 290,000 compounds, about 2,000 (0.69%) were called active. No stated cut-off is given here; in the data, active means activity change below about -30%; inactive means the rest, inconclusive results apart. Many of the other results were omitted from the sample, so actives are more common in it than they were.

Assay: qHTS Assay for Inhibitors of Fructose-1,6-bisphosphate Aldolase from Giardia Lamblia: Coupling assay counterscreen
Details: coupling enzyme system counterscreen, AmpLite Red fluorescence; at 58.2 µM (top of the series)
Summary of the method: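 Coupling enzymes only (glyceraldehyde-3-phosphate) + compound, at 57.5 uM final, 10 min RT; add substrate/coupling/AmpLite Red mix, 20 min RT; fluorescence ex 525/em 598 nm. Actives flag coupling-system interference.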
On the % scale 0 is the no-effect control and ±100 the full control effect.

Question: For `COc1ccc(OCCCON2C(=O)c3ccccc3C2=O)cc1`, which activity change, negative = inhibition is on record?
Answer: The activity change, negative = inhibition was 0.279% (inactive).

Question: For `COC(=O)c1ccc(NC(=O)CSc2nnc(CNc3ccc(OC)cc3)n2C)cc1`, which activity change, negative = inhibition is on record?
Answer: Its activity change, negative = inhibition is -19.7% (inactive).

Question: Which activity change, negative = inhibition does the source give for `Cc1ccc(C23CC4CC(CC(C(=O)NCC(=O)O)(C4)C2)C3)cc1` here?
Answer: Its activity change, negative = inhibition is 6.61% (inactive).

Question: With `CC1(C)Cc2ccccc2-c2[nH]c(=S)[nH]c(=O)c21` as the compound, how does the activity change, negative = inhibition read?
Answer: The activity change, negative = inhibition was 2.14% (inactive).

Question: For `CC(C)(C)c1ccc(C(=O)NCCn2c(N)c(C#N)c3nc4ccccc4nc32)cc1`, which activity change, negative = inhibition is on record?
Answer: Its activity change, negative = inhibition is -0.974% (inactive).

Question: Which activity change, negative = inhibition does the source give for `COc1ccc2cc1Oc1ccc(cc1)C[C@H]1c3cc(c(OC)cc3CCN1C)Oc1c(O)c(OC)cc3c1[C@H](C2)N(C)CC3` here?
Answer: The activity change, negative = inhibition was 3.01% (inactive).

Question: With `Cc1c(Cl)cccc1NC(=O)NCc1ccc(C)n1C` as the compound, how does the activity change, negative = inhibition read?
Answer: Its activity change, negative = inhibition is 0.306% (inactive).

Question: For `Cc1cccc(NC(=S)NCc2ccc3[nH]c4c(c3c2)CCCC4)c1`, which activity change, negative = inhibition is on record?
Answer: Its activity change, negative = inhibition is -0.782% (inactive).

Question: Which activity change, negative = inhibition does the source give for `C/C(=N\NC(=O)CNc1cccc2ccccc12)c1ccc(Br)s1` here?
Answer: Its activity change, negative = inhibition is -0.7% (inactive).

Question: For `Cn1cc(-c2nc3cnc(N4CCNCC4)nc3n(CCc3ccccc3)c2=O)c2ccccc21`, which activity change, negative = inhibition is on record?
Answer: Its activity change, negative = inhibition is -0.191% (inactive).

Question: For `CN(Cc1ccc(F)cc1Cl)S(=O)(=O)c1cccs1`, which activity change, negative = inhibition is on record?
Answer: Its activity change, negative = inhibition is -12.4% (inactive).

Question: Which activity change, negative = inhibition does the source give for `CCCN1CCN(CCCNC(=O)CN2C(=O)COc3ccccc32)CC1` here?
Answer: Its activity change, negative = inhibition is -1.3% (inactive).

Question: Which activity change, negative = inhibition does the source give for `CC[C@@H](C)[C@H](NC(=O)CCc1c(C)c2cc3c4c(oc3c(C)c2oc1=O)CCCC4)C(=O)O` here?
Answer: Its activity change, negative = inhibition is 0.476% (inactive).

Question: For `CCOc1ccc2[nH]c(=O)c(C(c3nnnn3CCOC)N3CCOCC3)cc2c1` (stereo not drawn), which activity change, negative = inhibition is on record?
Answer: Its activity change, negative = inhibition is -2.27% (inactive).

Question: With `CN(NS(=O)(=O)c1cccs1)c1ncc(C(F)(F)F)cc1Cl` as the compound, how does the activity change, negative = inhibition read?
Answer: Its activity change, negative = inhibition is 1.61% (inactive).

Question: For `CC(C)Oc1c(Br)cc(Br)cc1/C=N/NC(N)=S`, which activity change, negative = inhibition is on record?
Answer: The activity change, negative = inhibition was -0.43% (inactive).

Question: Which activity change, negative = inhibition does the source give for `CN(C)/C=C1/C(=O)Nc2ccccc21` here?
Answer: Its activity change, negative = inhibition is 2.47% (inactive).

Question: Which activity change, negative = inhibition does the source give for `C=CCn1cc(Cl)cc(C(=O)Nc2ccccc2)c1=O` here?
Answer: The activity change, negative = inhibition was 0.816% (inactive).

Question: Which activity change, negative = inhibition does the source give for `Cc1[nH][nH]c(=O)c1C(c1ccc(-c2ccc(Cl)cc2)o1)c1c(C)[nH][nH]c1=O` here?
Answer: Its activity change, negative = inhibition is -48.6% (active).

Question: Which activity change, negative = inhibition does the source give for `COC(=O)C1=C(C(=O)OC)[C@@H]2Nc3ccccc3[C@@]23C[C@@H](C(=O)OC)N(S(=O)(=O)c2ccc([N+](=O)[O-])cc2)C3=N1` here?
Answer: Its activity change, negative = inhibition is -1.96% (inactive).

Question: For `COc1ccc(S(=O)(=O)N2CCCC(C(=O)NCCCn3ccnc3)C2)cc1OC` (stereo not drawn), which activity change, negative = inhibition is on record?
Answer: Its activity change, negative = inhibition is -2.16% (inactive).

Question: Which activity change, negative = inhibition does the source give for `COc1cc(OC)c2c(c1C(CCN1CCCCC1)c1ccc(N(C)C)cc1)OC(=O)CC2c1ccc(N(C)C)cc1` (stereo not drawn) here?
Answer: Its activity change, negative = inhibition is 0.0898% (inactive).

Question: Which activity change, negative = inhibition does the source give for `CCOC(=O)CSc1nccc(N(C)C)c1C#N` here?
Answer: Its activity change, negative = inhibition is -0.791% (inactive).

Question: With `COc1cccc(-n2cc3c(c2-c2ccccc2)c(=O)n(C)c(=O)n3C)c1` as the compound, how does the activity change, negative = inhibition read?
Answer: Its activity change, negative = inhibition is -16.5% (inactive).

Question: Which activity change, negative = inhibition does the source give for `COC(=O)CC1c2ccccc2C(Cc2ccc(OC)cc2)=C(C)N1C(=O)OC` (stereo not drawn) here?
Answer: Its activity change, negative = inhibition is -0.16% (inactive).

Question: With `COc1c(O)ccc2c1CN1CCc3cc4c(cc3C1C2)OCO4` (stereo not drawn) as the compound, how does the activity change, negative = inhibition read?
Answer: Its activity change, negative = inhibition is -31.7% (active).

Question: For `O=[N+]([O-])c1ccc(Sc2n[nH]c(-c3ccco3)n2)nc1`, which activity change, negative = inhibition is on record?
Answer: Its activity change, negative = inhibition is 3.58% (inactive).

Question: For `Cc1ccc(-c2nc3ccccc3[nH]c2=O)cc1`, which activity change, negative = inhibition is on record?
Answer: Its activity change, negative = inhibition is 1.32% (inactive).

Question: Which activity change, negative = inhibition does the source give for `COCCNC(=O)CN(Cc1ccco1)C(=O)CCC(=O)Nc1nccs1` here?
Answer: The activity change, negative = inhibition was 0.963% (inactive).

Question: Which activity change, negative = inhibition does the source give for `C=CCn1c(N)c(S(=O)(=O)c2cccs2)c2nc3ccccc3nc21` here?
Answer: The activity change, negative = inhibition was -35.3% (active).

Question: For `COC(=O)[C@@]1(Cc2ccc(F)cc2)[C@H]2c3cc(C(=O)N4CCCC4)n(C[C@H](O)CO)c3C[C@H]2CN1C(=O)c1ccccc1`, which activity change, negative = inhibition is on record?
Answer: Its activity change, negative = inhibition is 4.89% (inactive).

Question: Which activity change, negative = inhibition does the source give for `O=[N+]([O-])c1ccc(O)c(/C=N/Nc2ccccc2[N+](=O)[O-])c1` here?
Answer: The activity change, negative = inhibition was 0.257% (inactive).

Question: With `COc1ccc(-c2c3c(=O)n(C)c(=O)n(C)c3cn2-c2cccc(OC)c2)cc1` as the compound, how does the activity change, negative = inhibition read?
Answer: Its activity change, negative = inhibition is 3.67% (inactive).

Question: For `COC(=O)c1ccc(CNC(=O)C2CCC(=O)N(Cc3ccccn3)C2)cc1` (stereo not drawn), which activity change, negative = inhibition is on record?
Answer: The activity change, negative = inhibition was 0.556% (inactive).

Question: Which activity change, negative = inhibition does the source give for `COc1ccc(CC(=O)N/N=C/c2cc([N+](=O)[O-])cc(Br)c2O)cc1` here?
Answer: Its activity change, negative = inhibition is 8.72% (inactive).

Question: For `Cc1ccc(OCc2nc3ccccc3n2C)cc1`, which activity change, negative = inhibition is on record?
Answer: Its activity change, negative = inhibition is -0.274% (inactive).

Question: With `COc1ccc(CNC(=O)C(C)NCc2ccccc2Cl)cc1` (stereo not drawn) as the compound, how does the activity change, negative = inhibition read?
Answer: Its activity change, negative = inhibition is -0.161% (inactive).

Question: Which activity change, negative = inhibition does the source give for `CC1=C(C(N)=O)C(c2ccc(F)cc2)n2nc(CCCO)nc2N1` (stereo not drawn) here?
Answer: The activity change, negative = inhibition was -0.212% (inactive).

Question: With `CCCN1CCC(=O)N(C(CSc2ccc(C)cc2)Cc2ccccc2)CC1` (stereo not drawn) as the compound, how does the activity change, negative = inhibition read?
Answer: Its activity change, negative = inhibition is 2.31% (inactive).

Question: For `CCOC(=O)c1c(-c2ccc(C)cc2)csc1/N=C(\C)C1=C(O)c2ccccc2C1=O`, which activity change, negative = inhibition is on record?
Answer: The activity change, negative = inhibition was 3.5% (inactive).

Question: Which activity change, negative = inhibition does the source give for `N#Cc1c(N)sc2c1CCN(C(=O)OCc1ccccc1)C2` here?
Answer: Its activity change, negative = inhibition is -39.2% (active).

Question: For `Cc1ccc(OCCOCCOc2ccc(Br)cc2/C=N\NC(=O)c2ccncc2)cc1`, which activity change, negative = inhibition is on record?
Answer: The activity change, negative = inhibition was -5.74% (inactive).

Question: Which activity change, negative = inhibition does the source give for `CCOCCCNC(=O)c1cn(CC(C)C)c(=O)c2c1c1ccccc1n2C` here?
Answer: Its activity change, negative = inhibition is 1.3% (inactive).

Question: For `COc1cccc(C(=O)Nc2nnc(S(=O)(=O)N3CCCCC3)s2)c1`, which activity change, negative = inhibition is on record?
Answer: Its activity change, negative = inhibition is -31.6% (active).

Question: For `Oc1ccc(N=Cc2sc3ccccc3c2Cl)cc1`, which activity change, negative = inhibition is on record?
Answer: The activity change, negative = inhibition was -45.3% (active).

Question: Which activity change, negative = inhibition does the source give for `COc1ccc(-c2c(-c3ccc(OC)cc3O)nc(C)nc2C(F)(F)F)cc1` here?
Answer: The activity change, negative = inhibition was 2.62% (inactive).

Question: For `Cc1ccc(Cn2c(C)c3cnn(CC(=O)NCc4ccccn4)c(=O)c3c2C)cc1`, which activity change, negative = inhibition is on record?
Answer: Its activity change, negative = inhibition is 0.293% (inactive).

Question: With `Cc1[nH][nH]c(=O)c1C(c1ccc2c(c1)OCO2)c1c(C)[nH][nH]c1=O` as the compound, how does the activity change, negative = inhibition read?
Answer: The activity change, negative = inhibition was -3.39% (inactive).

Question: Which activity change, negative = inhibition does the source give for `Cc1cc2c(cc1S(=O)(=O)NCc1ccc(Cl)cc1)OCC(=O)N2` here?
Answer: Its activity change, negative = inhibition is 1.64% (inactive).

Question: With `Cc1cc(Br)ccc1NC(=S)NC1CCCC1` as the compound, how does the activity change, negative = inhibition read?
Answer: Its activity change, negative = inhibition is 2.32% (inactive).

Question: Which activity change, negative = inhibition does the source give for `CC(C)(C)c1ccc(NC(=O)NCc2ccco2)cc1` here?
Answer: The activity change, negative = inhibition was -0.174% (inactive).

Question: For `COc1ccc(C2Nc3ccccc3C(=O)N2Cc2ccccc2)cc1Cn1nnc2ccccc21` (stereo not drawn), which activity change, negative = inhibition is on record?
Answer: The activity change, negative = inhibition was -34.4% (active).

Question: For `COc1ccc2[nH]cc(CCNc3cc(-c4ccccc4CN(C)C)ncn3)c2c1`, which activity change, negative = inhibition is on record?
Answer: The activity change, negative = inhibition was -1.84% (inactive).

Question: With `CCOC(=O)c1c(C)[nH]c2c1-c1ccccc1C(=O)C2=O` as the compound, how does the activity change, negative = inhibition read?
Answer: The activity change, negative = inhibition was -46.9% (active).

Question: With `COCCn1nnnc1C(c1cc2ccc(OC)cc2[nH]c1=O)N1CCc2ccccc2C1` (stereo not drawn) as the compound, how does the activity change, negative = inhibition read?
Answer: Its activity change, negative = inhibition is -47.7% (active).

Question: Which activity change, negative = inhibition does the source give for `Cc1ccc(-c2ccc(/C=N/NC(=O)CN3CCOCC3)o2)cc1[N+](=O)[O-]` here?
Answer: The activity change, negative = inhibition was -44% (active).

Question: Which activity change, negative = inhibition does the source give for `O=C(Nc1nnc(-c2ccccc2F)s1)c1ccccc1F` here?
Answer: Its activity change, negative = inhibition is -1.59% (inactive).

Question: With `C=CC1=C2C=C(C3CC3)N(CC(C)C)C=C2C(=O)C(C)(OC(=O)c2ccco2)C1=O` (stereo not drawn) as the compound, how does the activity change, negative = inhibition read?
Answer: Its activity change, negative = inhibition is -42.6% (active).
